Measured values from PubChem BioAssay.
Calls of active or inactive are those of the source. Unless noted, no rule for the calls is given here.

Columns and labels:
[1] = A549 cell viability effects, profiling panel, calcein-AM fluorescence, 48 h, basal (AID 1162); details: higher = more signal; also: test concentration not given here
[2] = adipocyte viability effects, profiling panel, cell-based, 3T3-L1 adipocytes, calcein-AM fluorescence, 48 h, basal (AID 1163); details: 3T3-L1 adipocytes viability, higher = more signal; also: test concentration not given here
[3] = HepG2 cell viability effects, profiling panel, calcein-AM fluorescence, 48 h, basal (AID 1164); details: higher = more signal; also: test concentration not given here
[4] = MM1S cell viability effects, profiling panel, calcein-AM fluorescence, 48 h, basal (AID 1165); details: higher = more signal;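 also: viability of MM1S multiple myeloma cells under basal unstimulated conditions; test concentration not given here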
[5] = basal RPMI8226 viability, no added stimulus, profiling panel, cell-based, calcein-AM fluorescence, 48 h, PK04 Diversity Set (AID 1166); details: RPMI8226 myeloma viability, higher = more signal;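 also: cells grown under basal conditions without added stimulus; test concentration not given here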
[6] = basal HepG2 mitochondrial membrane potential changes, profiling panel, cell-based, JC-1 fluorescence, 24 h, 100 nL compound (AID 1167); details: higher = more signal; also: test concentration not given here
[7] = basal 3T3-L1 adipocyte mitochondrial potential changes, profiling panel, cell-based, JC-1 fluorescence, 3T3-L1 adipocytes, 24 h, 100 nL compound (AID 1168); details: JC-1 mitochondrial fluorescence, higher = more signal, called active from +8 up or from −8 down; also: test concentration not given here
[8] = basal RPMI8226 mitochondrial membrane potential changes, profiling panel, cell-based, JC-1 fluorescence, 24 h, 100 nL compound (AID 1169); details: RPMI8226 myeloma, JC-1 mitochondrial potential fluorescence, higher = more signal; also: test concentration not given here
[9] = basal MM1S mitochondrial membrane potential changes, profiling panel, cell-based, JC-1 fluorescence, 24 h, 100 nL compound (AID 1170); details: higher = more signal; also: test concentration not given here
[10] = A549 lung cancer cell viability effects, profiling panel, resazurin fluorescence, 24 h, PK04 Diversity Set (AID 1171); details: higher = more signal, called active from +8 up or from −8 down; also: test concentration not given here
[11] = HepG2 liver cancer cell viability effects, profiling panel, resazurin fluorescence, 24 h, PK04 Diversity Set (AID 1172); details: higher = more signal; also: test concentration not given here
[12] = basal S. cerevisiae growth modulation, no modifier, primary screen, OD600, strain BY4716, 24 h, basal condition (AID 1173); details: OD600, 24 h, higher = more signal, called active from +8 up or from −8 down
[13] = MM1S myeloma cell viability, profiling panel, resazurin fluorescence, basal, 24 h, PK04 Diversity Set (AID 1174); details: higher = more signal, called active from +8 up or from −8 down;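 also: MM1S multiple myeloma cell line; test concentration not given here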
[14] = target: Dihydroorotate dehydrogenase (quinone), mitochondrial (Plasmodium falciparum (isolate 3D7)) (UniProt Q08210); assay: PfDHODH enzyme inhibitors, primary screen, biochemical, C-terminal His tag, absorbance 600 nm (AID 1175); details: DCIP absorbance 600 nm, higher = more signal, called active from +8 up or from −8 down;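 also: recombinant parasite enzyme with a five histidine tag at its C terminus; test concentration not given here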
Chain of Dihydroorotate dehydrogenase (quinone), mitochondrial (Plasmodium falciparum (isolate 3D7)) (Q08210 whole entry, looked up): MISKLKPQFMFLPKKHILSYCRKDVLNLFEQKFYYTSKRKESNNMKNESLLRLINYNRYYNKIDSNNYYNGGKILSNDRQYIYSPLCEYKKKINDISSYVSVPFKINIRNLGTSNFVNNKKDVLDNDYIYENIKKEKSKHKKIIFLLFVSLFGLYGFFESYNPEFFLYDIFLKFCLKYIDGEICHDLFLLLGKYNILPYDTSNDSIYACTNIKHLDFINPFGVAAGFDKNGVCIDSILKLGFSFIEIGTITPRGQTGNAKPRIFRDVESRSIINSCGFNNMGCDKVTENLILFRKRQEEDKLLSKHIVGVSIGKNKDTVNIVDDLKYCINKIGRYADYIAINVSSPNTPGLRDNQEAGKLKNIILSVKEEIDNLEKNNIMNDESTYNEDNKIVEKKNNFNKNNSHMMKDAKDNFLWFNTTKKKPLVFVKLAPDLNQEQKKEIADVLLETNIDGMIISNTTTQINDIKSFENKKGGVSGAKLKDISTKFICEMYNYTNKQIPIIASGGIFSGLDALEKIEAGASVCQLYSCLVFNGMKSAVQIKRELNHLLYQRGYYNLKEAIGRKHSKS

[15] = P. aeruginosa biofilm formation inhibitors, primary screen, strain PAO1, LB-PBS medium, absorbance 600 nm (AID 1176); also: test concentration not given here; details: P. aeruginosa PAO1 growth/biofilm, A600, 12 h; higher = more signal
[16] = S. cerevisiae RM11-1a growth modifiers, primary screen, strain RM11-1a, OD600, basal, 24 h (AID 1177); details: OD600, 24 h, higher = more signal, called active from +8 up or from −8 down;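 also: cultures grown under basal conditions with no added stressor; test concentration not given here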
[17] = E. coli acrAB mutant growth effects, primary screen, E. coli filamentation inducers, strain DRC39, OD650, 24 h (AID 1178); details: higher = more signal, called active from +8 up or from −8 down;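 also: growth measured as culture turbidity by optical density at 650 nm; test concentration not given here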
[18] = E. coli acrAB mutant growth effects, primary screen, E. coli filamentation inducers, strain DRC39, OD650, 48 h (AID 1179);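 also: screen aims at cell division blockers that make cells filament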; details: E. coli DRC39 delta-acrAB growth, higher = more signal, called active from +8 up or from −8 down
[19] = RPMI8226 myeloma cell viability, profiling panel, resazurin fluorescence, basal, 24 h, PK04 Diversity Set (AID 1180); details: higher = more signal;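 also: RPMI8826 multiple myeloma cell line at 5000 cells per well; test concentration not given here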
[20] = target: E3 ubiquitin-protein ligase XIAP (Homo sapiens) (UniProt P98170); assay: XIAP binders, primary screen, biophysical, small-molecule microarray, fluorescence 635 nm (AID 1181); details: small-molecule microarray binding, higher = more signal;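 also: score merges 667 nm emission and signal to noise over triplicate slides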
Chain of E3 ubiquitin-protein ligase XIAP (Homo sapiens) (P98170 whole entry, looked up): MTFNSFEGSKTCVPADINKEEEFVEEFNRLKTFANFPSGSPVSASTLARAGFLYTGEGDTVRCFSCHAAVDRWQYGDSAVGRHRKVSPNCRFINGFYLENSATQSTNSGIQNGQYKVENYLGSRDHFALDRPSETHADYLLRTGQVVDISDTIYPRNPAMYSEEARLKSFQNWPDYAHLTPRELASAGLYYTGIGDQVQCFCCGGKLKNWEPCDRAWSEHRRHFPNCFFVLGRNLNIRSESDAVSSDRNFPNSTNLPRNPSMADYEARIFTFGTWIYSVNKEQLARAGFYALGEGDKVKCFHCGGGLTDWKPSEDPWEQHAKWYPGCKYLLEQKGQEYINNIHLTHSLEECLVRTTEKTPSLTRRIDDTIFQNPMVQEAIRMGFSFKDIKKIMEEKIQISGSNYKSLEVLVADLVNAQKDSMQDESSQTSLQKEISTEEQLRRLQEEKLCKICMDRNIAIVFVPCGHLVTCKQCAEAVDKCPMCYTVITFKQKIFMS

Structure (SMILES)	z-score [1]	z-score [2]	z-score [3]	z-score [4]	z-score [5]	z-score [6]	z-score [7]	z-score [8]	z-score [9]	z-score [10]	z-score [11]	z-score [12]	z-score [13]	composite z-score [14]	z-score [15]	z-score [16]	z-score [17]	z-score [18]	z-score [19]	composite z-score [20]
CCC#CCN(Cc1ccccc1Br)[C@H](/C=C/c1ccccc1)[C@@H](O)Cc1ccccc1	0.178	-0.0581	-0.124	-0.227	-2.42	-2.35	-1.44 (inactive)	-0.608	-0.32	1.36 (inactive)	1.53	0.238 (inactive)	0.753 (inactive)	0.514 (inactive)	-0.553 (inactive)	0.846 (inactive)	1.19 (inactive)	0.994 (inactive)	0.0518	0.0101
C=CCN1C(=O)[C@@]2(Cc3ccccc3)N=C(c3ccc(OCCCO)cc3)O[C@H]2c2ccccc21	-1.38	1.56	-1.82	-2.95	-3.94	-2.07	1.58 (inactive)	-1.11	-2.14	-1.36 (inactive)	-0.406	-2.11 (inactive)	-2.82 (inactive)	0.324 (inactive)	1.39 (inactive)	0.414 (inactive)	-0.304 (inactive)	-0.239 (inactive)	-4.23	0.212
CC[C@@H]1C=C(C(=O)O)[C@H](c2ccccc2)N1S(=O)(=O)c1ccc([N+](=O)[O-])cc1	-0.353	-0.49	0.271	0.0363	0.0806	0.414	-0.375 (inactive)	0.769	-0.877	0.0551 (inactive)	0.244	0.736 (inactive)	-0.253 (inactive)	0.264 (inactive)	-0.461 (inactive)	-0.1 (inactive)	-2.44 (inactive)	-1.84 (inactive)	0.0416	0.101
COCCCNC(=O)[C@@]1(c2ccc([N+](=O)[O-])cc2)CC(=O)N(C2CCCCC2)[C@@H]1c1ccc(CO)cc1	0.286	0.0134	0.366	-0.214	-0.0968	0.437	-0.605 (inactive)	0.00327	0.509	0.902 (inactive)	0.172	-0.27 (inactive)	0.337 (inactive)	-0.0394 (inactive)	0.814 (inactive)	-0.491 (inactive)	-0.131 (inactive)	-0.346 (inactive)	0.946	0.147
Cc1cc(C)c(C(O)C2C=CC3C(=O)N(C)C(=O)C3N2N2CCCCC2)c(C)c1 (stereo not given)	-0.905	-0.878	-0.863	-0.225	-1.11	-1.74	-0.721 (inactive)	0.935	0.173	0.406 (inactive)	0.0632	0.361 (inactive)	-1.09 (inactive)	-0.416 (inactive)	0.875 (inactive)	-0.136 (inactive)	-0.894 (inactive)	-0.435 (inactive)	-1.02	0.305
COC(=O)[C@@]1(Cc2ccc(OC)cc2)[C@H]2c3cc(C(=O)N(C)C)n(CCc4ccc(OC)c(Br)c4)c3C[C@H]2CN1C(=O)c1ccccc1	-1.55	-1.08	-0.992	-1.6	-4.57	2.92	-1.39 (inactive)	-0.855	-2.23	-1.39 (inactive)	-0.575	1.36 (inactive)	-2.09 (inactive)	0.125 (inactive)	1.22 (inactive)	0.961 (inactive)	-0.307 (inactive)	-0.025 (inactive)	-3.63	-0.0848
C#CCCCON=C1C[C@@H](O)[C@@H](O)[C@@H]2[C@@H]3C(=O)N(Cc4ccc5c(c4)OCO5)C(=O)[C@@H]3CC[C@@H]12	0.347	-1.2	-0.61	1.03	0.351	0.722	1.44 (inactive)	0.412	-1.46	0.414 (inactive)	0.606	0.532 (inactive)	0.241 (inactive)	0.175 (inactive)	-0.993 (inactive)	0.577 (inactive)	0.571 (inactive)	0.186 (inactive)	1.42	0.0785
C[C@@H]1NC(=O)[C@H](Cc2ccccc2)NC(=O)[C@@]23C(=O)N[C@@H](Cc4ccccc4)C2[C@H](C)[C@@]2(C)O[C@H]2C3/C=C/C/C=C\CNC1=O (stereo not given in full)	-0.0598	0.523	-0.706	0.0254	-1.65	-0.971	-0.206 (inactive)	0.814	0.546	-0.207 (inactive)	-0.51	-0.256 (inactive)	-0.0224 (inactive)	0.398 (inactive)	0.236 (inactive)	0.657 (inactive)	-0.593 (inactive)	-0.514 (inactive)	-0.0497	-0.119
Cc1ccc(S[C@]2(C(=O)NC(C)C)CC(=O)N(C3Cc4ccccc4C3)[C@@H]2c2ccc(CO)cc2)cc1	0.0188	2.29	0.0794	0.549	-1.02	0.0355	-0.636 (inactive)	0.758	0.643	-0.0208 (inactive)	0.0858	-0.0445 (inactive)	0.48 (inactive)	-0.335 (inactive)	0.229 (inactive)	-0.792 (inactive)	-0.127 (inactive)	-0.768 (inactive)	0.33	0.0181
C#CCCCON=C1C[C@@H](O)[C@@H](O)[C@@H]2[C@@H]3C(=O)N(Cc4ccc5c(c4)OCO5)C(=O)[C@@H]3CC[C@H]12	0.391	-0.027	-0.464	0.484	0.0196	-0.537	-0.0334 (inactive)	-0.427	-0.778	0.495 (inactive)	0.168	0.0943 (inactive)	-0.255 (inactive)	-0.338 (inactive)	-0.708 (inactive)	0.162 (inactive)	0.483 (inactive)	0.961 (inactive)	0.126	-0.127
C=C(C(=O)CC[C@H](OC(=O)c1ccccc1-c1ccccc1C(=O)O)c1ccc(CO)o1)C(C)C	-0.473	-0.284	-0.396	-0.263	0.0025	-0.906	-0.244 (inactive)	0.374	0.668	0.529 (inactive)	-0.256	0.656 (inactive)	0.192 (inactive)	-0.976 (inactive)	0.98 (inactive)	1.73 (inactive)	0.101 (inactive)	0.0357 (inactive)	0.951	-0.153
CCCC[C@@H]1C[C@H]1[C@@H](NC(=O)c1cccs1)c1ccc(Cl)cc1	-1.36	1.11	-1.02	-0.992	-2.99	-1.16	0.53 (inactive)	-0.912	-0.53	0.6 (inactive)	-0.513	0.831 (inactive)	-0.0593 (inactive)	-3.8 (inactive)	2.82 (inactive)	0.595 (inactive)	-0.249 (inactive)	-0.586 (inactive)	0.513	0.267
C=C(CCCC)/C(=C/C[C@H](OC(=O)c1ccncc1)c1cccc(OCCO)c1)c1cc(C(=O)OC)ccc1OC	0.215	2.52	0.0827	-1.78	-1.93	4.13	-0.174 (inactive)	-0.337	-0.342	2.6 (inactive)	1.06	-0.0252 (inactive)	0.585 (inactive)	-1.61 (inactive)	-0.988 (inactive)	-0.549 (inactive)	-0.232 (inactive)	-0.0622 (inactive)	0.15	-0.0916
O=C1C2C=CC(C(O)Cc3ccccc3)N(Nc3ccc([N+](=O)[O-])cc3)C2C(=O)N1c1ccccc1 (stereo not given)	-0.356	-0.116	0.0181	0.568	-0.0631	-1.36	0.0226 (inactive)	0.517	-0.876	0.007 (inactive)	-0.346	-0.168 (inactive)	-0.824 (inactive)	-0.75 (inactive)	0.946 (inactive)	-0.518 (inactive)	-1.22 (inactive)	0.0196 (inactive)	-0.358	0.202
O=C(CS)NCCCCCCNC(=O)[C@@H]1C[C@@H]2C(=O)N[C@@H](Cc3ccccc3)C(=O)N2[C@@H]1c1ccc(O)cc1	-0.401	0.861	-0.963	-0.0227	0.612	-1.67	-0.654 (inactive)	-0.208	-0.716	-0.226 (inactive)	-0.306	0.636 (inactive)	0.0515 (inactive)	0.224 (inactive)	-0.239 (inactive)	0.809 (inactive)	-0.288 (inactive)	-0.889 (inactive)	-0.518	0.0518
O=C(NCc1ccccc1)c1ccc(Br)cc1[N+](=O)[O-]	-0.787	0.0153	0.0565	-0.0086	0.287	-0.0457	0.346 (inactive)	-0.745	0.189	0.0828 (inactive)	0.0759	-2.42 (inactive)	0.0636 (inactive)	-1.37 (inactive)	-0.131 (inactive)	-0.465 (inactive)	0.986 (inactive)	-0.411 (inactive)	-0.447	-0.127
CC(=O)NCCCC[C@@H]1NC(=O)[C@H]2C[C@@H](C(=O)NCCCCCCN(C)C)[C@@H](c3cccc(OCCO)c3)N2C1=O	0.214	0.509	0.344	0.27	0.079	-0.0861	-0.308 (inactive)	-0.125	-0.376	-0.739 (inactive)	-0.526	-1.16 (inactive)	-0.143 (inactive)	-0.0259 (inactive)	0.42 (inactive)	-0.0243 (inactive)	0.617 (inactive)	-0.197 (inactive)	-0.696	-0.0067
